Among all 44,000 sequences or so, about 4,100 (9.3%) were called active. Rule as the data show it: active = GI50 up to about 1.1 µM and inactive = higher. For the sample, actives were picked, then their nearest neighbours and some sequences at random. Results with a measured potency or affinity are listed apart.

This assay relates to MDA-MB-435.
On to “[Bis(aminomethyl)tetramethylenesilane]dichloropaltinum(II), CHEMBL2146205”, for which the GI50 amounted to 3.51 µM. Consider “[Bis(aminomethyl)tetramethylenesilane]tetrachloropaltinum(IV), CHEMBL2146189”, for which the GI50 came out at 9.02 µM. The figure for CISPLATIN, CHEMBL11359 is 5.96 µM. Next, “[Bis(aminomethyl)pentamethylenesilane]dichloropaltinum(II), CHEMBL2146202”: 1.31 µM. Turning to “[Bis(aminomethyl)pentamethylenesilane]tetrachloropaltinum(IV), CHEMBL2146204”, the GI50 came to 0.438 µM. This GI50 lies about 3-fold lower than the previous one. With “[Bis(aminomethyl)dimethylsilane]tetrachloroplatinum(IV), CHEMBL2146190”, the concentration for 50% growth inhibition (GI50) came out at 13.9 µM.

The term GI50 denotes the concentration giving 50% growth inhibition. The low end stands for more potent growth inhibition, the high end for less potent growth inhibition.

These data come from ChEMBL document CHEMBL1201862, “PubChem BioAssay data set” (2004).
